# What was measured:
# Assay in all cases: DAPPL (digital affinity profiling via proximity ligation, sequencing); 10 mM Tris-HCl pH 7.5, 50 mM NaCl, 1 mM DTT, 4% glycerol, room temperature, 30 min; GST-TFs on glutathione beads, 16-mer random dsDNA library, 0.1% formaldehyde crosslink after washing; high values mean tight binding
# Settings in all cases: protein: recombinant; tags: N-terminal GST; dsDNA, one strand shown
# ETV1 = ETV1 (Homo sapiens, UniProt P50549 1-477)
# Method in brief: (§1)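 Human transcription factors were made in yeast as GST fusions, captured on glutathione beads and barcoded with DNA. With a tag-only sample included, the pool was incubated with 200 nmole of a random double-stranded 16-mer DNA library in Tris/NaCl/DTT/glycerol buffer at room temperature for 30 min, then crosslinked with 0.1% formaldehyde after washing, ligated by proximity, amplified and sequenced. For binding signal, each hexamer's read frequency for a factor is divided by its frequency for the tag-only sample.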
# ERF = biological target: T1, ERF (Homo sapiens, UniProt P50548 1-548)
# T1 sequence: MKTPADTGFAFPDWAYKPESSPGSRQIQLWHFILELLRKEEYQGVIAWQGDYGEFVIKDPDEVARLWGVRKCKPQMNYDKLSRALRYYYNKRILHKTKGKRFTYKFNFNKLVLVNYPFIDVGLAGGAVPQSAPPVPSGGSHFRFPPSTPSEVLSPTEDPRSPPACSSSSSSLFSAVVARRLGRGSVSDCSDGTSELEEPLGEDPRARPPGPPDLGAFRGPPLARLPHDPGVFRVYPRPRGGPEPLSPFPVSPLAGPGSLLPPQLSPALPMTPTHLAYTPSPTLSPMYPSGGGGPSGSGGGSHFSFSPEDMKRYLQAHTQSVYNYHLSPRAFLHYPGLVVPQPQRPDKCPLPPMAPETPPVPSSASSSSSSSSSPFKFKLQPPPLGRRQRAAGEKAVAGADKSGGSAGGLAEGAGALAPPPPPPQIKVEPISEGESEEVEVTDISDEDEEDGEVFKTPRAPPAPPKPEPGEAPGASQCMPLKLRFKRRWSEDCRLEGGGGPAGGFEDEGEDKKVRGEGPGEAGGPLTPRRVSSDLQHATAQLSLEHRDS
# Method in brief: as §1
# ETV3L = biological target: T2, ETV3L (Homo sapiens, UniProt Q6ZN32 1-361)
# T2 sequence: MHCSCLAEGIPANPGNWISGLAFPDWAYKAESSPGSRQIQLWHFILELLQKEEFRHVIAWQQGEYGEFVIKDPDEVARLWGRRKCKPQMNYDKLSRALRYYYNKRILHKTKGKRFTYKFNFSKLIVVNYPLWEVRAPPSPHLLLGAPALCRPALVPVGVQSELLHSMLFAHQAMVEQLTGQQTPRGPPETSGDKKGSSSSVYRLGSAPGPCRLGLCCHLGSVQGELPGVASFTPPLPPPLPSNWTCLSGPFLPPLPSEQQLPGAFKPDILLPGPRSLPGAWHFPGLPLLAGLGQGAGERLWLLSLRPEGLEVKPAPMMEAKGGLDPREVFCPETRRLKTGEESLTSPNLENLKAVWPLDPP
# Method in brief: as §1
# ETS2 = biological target: T3, ETS2 (Homo sapiens, UniProt P15036 1-469)
# T3 sequence: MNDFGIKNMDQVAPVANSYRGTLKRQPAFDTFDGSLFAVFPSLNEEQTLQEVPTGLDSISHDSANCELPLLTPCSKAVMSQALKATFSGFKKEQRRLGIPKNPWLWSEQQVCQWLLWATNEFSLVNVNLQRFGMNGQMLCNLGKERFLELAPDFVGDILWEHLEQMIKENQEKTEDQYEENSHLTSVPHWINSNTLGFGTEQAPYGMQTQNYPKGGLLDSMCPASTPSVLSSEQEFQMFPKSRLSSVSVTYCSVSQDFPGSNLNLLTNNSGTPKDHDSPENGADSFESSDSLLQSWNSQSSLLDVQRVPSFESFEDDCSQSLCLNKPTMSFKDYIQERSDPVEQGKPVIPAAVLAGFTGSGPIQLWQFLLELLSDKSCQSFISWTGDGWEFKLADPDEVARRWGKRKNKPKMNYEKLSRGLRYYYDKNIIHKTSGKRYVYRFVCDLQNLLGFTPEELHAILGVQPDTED
# Method in brief: as §1
# SPDEF = biological target: T4, SPDEF (Homo sapiens, UniProt O95238 1-335)
# T4 sequence: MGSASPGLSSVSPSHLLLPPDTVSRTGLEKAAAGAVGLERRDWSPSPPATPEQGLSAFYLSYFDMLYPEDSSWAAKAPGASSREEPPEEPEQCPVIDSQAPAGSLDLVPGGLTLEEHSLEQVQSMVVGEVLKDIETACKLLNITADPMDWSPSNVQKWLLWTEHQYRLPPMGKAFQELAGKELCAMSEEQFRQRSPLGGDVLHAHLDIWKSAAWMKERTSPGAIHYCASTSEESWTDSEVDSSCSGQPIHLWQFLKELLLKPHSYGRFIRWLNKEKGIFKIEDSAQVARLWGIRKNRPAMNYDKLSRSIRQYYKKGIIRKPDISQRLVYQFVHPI
# Method in brief: as §1
# ETV7 = biological target: T5, ETV7 (Homo sapiens, UniProt Q9Y603 1-341)
# T5 sequence: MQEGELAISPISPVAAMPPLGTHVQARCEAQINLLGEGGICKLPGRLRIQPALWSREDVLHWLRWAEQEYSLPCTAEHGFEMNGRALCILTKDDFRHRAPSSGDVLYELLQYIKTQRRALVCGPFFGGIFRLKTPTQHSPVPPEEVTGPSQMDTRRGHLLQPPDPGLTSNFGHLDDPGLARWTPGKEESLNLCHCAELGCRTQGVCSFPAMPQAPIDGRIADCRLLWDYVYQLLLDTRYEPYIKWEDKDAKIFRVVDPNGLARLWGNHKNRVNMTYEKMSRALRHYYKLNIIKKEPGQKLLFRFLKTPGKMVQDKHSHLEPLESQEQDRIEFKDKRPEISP
# Method in brief: as §1
# ELF5 = biological target: T6, ELF5 (Homo sapiens, UniProt Q9UKW6-2 1-255)
# T6 sequence: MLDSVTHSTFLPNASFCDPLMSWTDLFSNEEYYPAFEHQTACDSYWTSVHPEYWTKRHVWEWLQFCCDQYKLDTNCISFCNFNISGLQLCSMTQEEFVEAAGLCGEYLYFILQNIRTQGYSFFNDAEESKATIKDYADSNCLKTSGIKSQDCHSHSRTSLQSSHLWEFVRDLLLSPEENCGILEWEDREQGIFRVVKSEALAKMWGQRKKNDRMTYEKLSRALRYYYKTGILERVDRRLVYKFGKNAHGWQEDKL
# Method in brief: as §1
# ETV3 = biological target: T7, ETV3 (Homo sapiens, UniProt P41162-2 1-143)
# T7 sequence: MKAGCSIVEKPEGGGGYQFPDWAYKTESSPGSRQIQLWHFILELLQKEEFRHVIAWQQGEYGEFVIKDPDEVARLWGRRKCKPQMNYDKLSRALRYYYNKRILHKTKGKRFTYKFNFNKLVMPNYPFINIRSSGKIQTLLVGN
# Method in brief: as §1
# ETV6 = ETV6 (Homo sapiens, UniProt P41212 1-452)
# ETV6, sequence (P41212 whole entry): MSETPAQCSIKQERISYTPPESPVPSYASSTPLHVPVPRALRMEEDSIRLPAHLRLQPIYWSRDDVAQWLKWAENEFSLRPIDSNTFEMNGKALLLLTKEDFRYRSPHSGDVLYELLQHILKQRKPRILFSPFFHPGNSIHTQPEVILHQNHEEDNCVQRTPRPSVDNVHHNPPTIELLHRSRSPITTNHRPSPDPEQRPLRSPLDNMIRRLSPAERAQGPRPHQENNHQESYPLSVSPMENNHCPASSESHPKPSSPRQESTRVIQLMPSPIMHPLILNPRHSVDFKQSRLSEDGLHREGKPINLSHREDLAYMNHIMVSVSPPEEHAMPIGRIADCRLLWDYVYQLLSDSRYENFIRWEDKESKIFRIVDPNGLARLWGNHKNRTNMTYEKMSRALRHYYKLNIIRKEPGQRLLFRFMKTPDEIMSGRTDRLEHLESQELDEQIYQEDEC
# Method in brief: as §1
# ETV1, sequence (P50549 whole entry, the tested form may be a part): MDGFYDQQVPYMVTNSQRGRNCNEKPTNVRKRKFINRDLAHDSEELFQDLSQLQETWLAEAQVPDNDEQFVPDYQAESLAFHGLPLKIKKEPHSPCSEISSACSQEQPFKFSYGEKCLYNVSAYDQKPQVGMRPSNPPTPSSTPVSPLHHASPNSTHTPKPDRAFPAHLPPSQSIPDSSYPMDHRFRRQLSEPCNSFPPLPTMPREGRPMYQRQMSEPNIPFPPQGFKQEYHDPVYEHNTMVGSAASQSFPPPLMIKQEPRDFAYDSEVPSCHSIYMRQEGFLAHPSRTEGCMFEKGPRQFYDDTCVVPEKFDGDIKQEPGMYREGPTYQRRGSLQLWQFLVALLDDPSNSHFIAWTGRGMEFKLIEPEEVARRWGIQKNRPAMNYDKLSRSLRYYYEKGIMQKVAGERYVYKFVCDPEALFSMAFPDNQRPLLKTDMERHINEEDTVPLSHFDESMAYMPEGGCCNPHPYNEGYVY
sequence,measurement,setting,value
TTCCTA,binding signal,ETV1,"1.72 fold enrichment (6-mer frequency, TF over GST control)"
same,binding signal,ERF,"1.54 fold enrichment (6-mer frequency, TF over GST control)"
same,binding signal,ETV3L,"1.57 fold enrichment (6-mer frequency, TF over GST control)"
same,binding signal,ETS2,"1.8 fold enrichment (6-mer frequency, TF over GST control)"
same,binding signal,SPDEF,"1.6 fold enrichment (6-mer frequency, TF over GST control)"
same,binding signal,ETV7,"1.64 fold enrichment (6-mer frequency, TF over GST control)"
same,binding signal,ELF5,"2.04 fold enrichment (6-mer frequency, TF over GST control)"
same,binding signal,ETV3,"1.89 fold enrichment (6-mer frequency, TF over GST control)"
same,binding signal,ETV6,"1.99 fold enrichment (6-mer frequency, TF over GST control)"

# From PMC7862700, “An all-to-all approach to the identification of sequence-specific readers for epigenetic DNA modifications on cytosine”
